Source: PubChem BioAssay (NCATS)
Inconclusive results are not listed. Calls of active or inactive are those of the source. Calls follow the shape of the dose curve; as a rule, active = well fitted curve in the direction sought with a large enough effect; inconclusive = small, poorly fitted or top-dose-only effect, or another doubt; inactive = no such curve, though single readings can be large; an effect the other way counts as inactive or inconclusive.

system: not listed separately; assay: qHTS of pediatric cancer cell lines to identify multiple opportunities for drug repurposing: Confirmatory screen for Saos-2 cells (AID 1347127); details: Saos-2 osteosarcoma cell viability; series mostly up to 45.9 µM; activity change, negative = cytotoxic: at the top concentration; also: nearly all actives have a fitted effect of over 60% in size; also: potency is read from the fitted curve at half-maximal effect;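 as to activity change, negative = cytotoxic: plate controls were DMSO for no effect and bortezomib for full effect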
In short: (§1)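 Cells (500-1,000/well) in growth media were settled 5 h at 37 degrees C, then given compounds for 48 h. Viability was read as CellTiter-Glo luminescence. Primary runs used MIPE at 11 points (0.78 nM-46 µM) and NPC at 8 points (0.59 nM-46 µM); follow-ups used 11 points.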

Structure (SMILES)	Potency	activity change, negative = cytotoxic
CCN1/C(=C/C=C/c2sc3ccccc3[n+]2CC)Sc2ccccc21	4140 nM (active)	
O=C(CCCN1CC=C(n2c(=O)[nH]c3ccccc32)CC1)c1ccc(F)cc1		-4.57% (inactive)
CCCCCCCCCCC[C@@H](C[C@@H]1OC(=O)[C@H]1CCCCCC)OC(=O)[C@H](CC(C)C)NC=O		-6.53% (inactive)
CCCCCCCCCCCCOCCOCCOCCOCCOCCOCCOCCOCCOCCO		0.571% (inactive)
COc1ccc(C(=O)c2ccccc2)c(O)c1		5.07% (inactive)
Nc1nc(Cl)nc2c1ncn2[C@@H]1O[C@H](CO)[C@@H](O)[C@@H]1F	465 nM (active)	
C[C@@]12C(=O)OC(=O)[C@]1(C)C1CCC2O1	2930 nM (active)	
CCN[C@@H]1C[C@H](N)[C@@H](OC2OC(CN)=CCC2N)[C@H](O)[C@H]1O[C@H]1OC[C@](C)(O)[C@H](NC)[C@H]1O (some centres not stated)		11.1% [at 0.556 µM] (inactive)
C[C@H]1O[C@@H](O[C@H]2CC[C@@]3(C)[C@H](CC[C@@H]4[C@@H]3C[C@@H](O)[C@]3(C)[C@@H](C5=CC(=O)OC5)CC[C@]43O)C2)C[C@H](O)[C@@H]1O[C@H]1C[C@H](O)[C@H](O[C@H]2C[C@H](O)[C@H](O[C@@H]3O[C@H](CO)[C@@H](O)[C@H](O)[C@H]3O)[C@@H](C)O2)[C@@H](C)O1	928 nM (active)	
CCN(CC)CCOc1ccc2c(c1)C(=O)c1cc(OCCN(CC)CC)ccc1-2		-19.2% (inactive)

system: not listed separately; assay: qHTS of pediatric cancer cell lines to identify multiple opportunities for drug repurposing: Confirmatory screen for OHS-50 cells (AID 1347128); details: OHS-50 osteosarcoma cells viability; series mostly up to 45.9 µM; activity change, negative = cytotoxic: at the top concentration;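 also: compound exposure lasted 48 h at 37 degrees C; nearly all actives have a fitted effect of over 55% in size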; also: potency is read from the fitted curve at half-maximal effect; as to activity change, negative = cytotoxic: % is scaled to controls: 0 for no effect and ±100 for the full control effect
In short: as §1

Structure (SMILES)	Potency	activity change, negative = cytotoxic
CCN1/C(=C/C=C/c2sc3ccccc3[n+]2CC)Sc2ccccc21	5850 nM (active)	
O=C(CCCN1CC=C(n2c(=O)[nH]c3ccccc32)CC1)c1ccc(F)cc1		-6.68% (inactive)
NC(N)=NN=C(/C=C/c1ccc([N+](=O)[O-])o1)/C=C/c1ccc([N+](=O)[O-])o1	5220 nM (active)	
CCCCCCCCCCC[C@@H](C[C@@H]1OC(=O)[C@H]1CCCCCC)OC(=O)[C@H](CC(C)C)NC=O		-0.51% (inactive)
CCCCCCCCCCCCOCCOCCOCCOCCOCCOCCOCCOCCOCCO		-5.78% (inactive)
COc1ccc(C(=O)c2ccccc2)c(O)c1		1.38% (inactive)
C[C@@]12C(=O)OC(=O)[C@]1(C)C1CCC2O1	4650 nM (active)	
O=[N+]([O-])c1ccc(/C=N\O)o1		-1.72% (inactive)
CCN[C@@H]1C[C@H](N)[C@@H](OC2OC(CN)=CCC2N)[C@H](O)[C@H]1O[C@H]1OC[C@](C)(O)[C@H](NC)[C@H]1O (some centres not stated)		3.87% [at 0.556 µM] (inactive)
C[C@H]1O[C@@H](O[C@H]2CC[C@@]3(C)[C@H](CC[C@@H]4[C@@H]3C[C@@H](O)[C@]3(C)[C@@H](C5=CC(=O)OC5)CC[C@]43O)C2)C[C@H](O)[C@@H]1O[C@H]1C[C@H](O)[C@H](O[C@H]2C[C@H](O)[C@H](O[C@@H]3O[C@H](CO)[C@@H](O)[C@H](O)[C@H]3O)[C@@H](C)O2)[C@@H](C)O1	293 nM (active)	

system: not listed separately; assay: qHTS of pediatric cancer cell lines to identify multiple opportunities for drug repurposing: Confirmatory screen for SK-N-SH cells (AID 1347129); details: SK-N-SH neuroblastoma cell viability; series mostly up to 46.1 µM; activity change, negative = cytotoxic: at the top concentration;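 also: cells exposed to compound for 48 h before viability read; nearly all actives have a fitted effect of over 60% in size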; also: potency is read from the fitted curve at half-maximal effect;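 as to activity change, negative = cytotoxic: plate controls were DMSO for no effect and bortezomib control for full effect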
In short: as §1

Structure (SMILES)	Potency	activity change, negative = cytotoxic
CCN1/C(=C/C=C/c2sc3ccccc3[n+]2CC)Sc2ccccc21	2290 nM (active)	
NC(N)=NN=C(/C=C/c1ccc([N+](=O)[O-])o1)/C=C/c1ccc([N+](=O)[O-])o1	2350 nM (active)	
CCCCCCCCCCC[C@@H](C[C@@H]1OC(=O)[C@H]1CCCCCC)OC(=O)[C@H](CC(C)C)NC=O		-0.86% (inactive)
CCCCCCCCCCCCOCCOCCOCCOCCOCCOCCOCCOCCOCCO		4.03% (inactive)
O=C(Oc1cccc2cccnc12)c1ccccc1		-5.92% (inactive)
COc1ccc(C(=O)c2ccccc2)c(O)c1		-5.23% (inactive)
CN(C)C(=O)Nc1ccc(Cl)c(Cl)c1		-7.56% (inactive)
C[C@@]12C(=O)OC(=O)[C@]1(C)C1CCC2O1		4.61% (inactive)
CC1CCc2c(N3CCC(O)CC3)c(F)cc3c(=O)c(C(=O)O)cn1c23 (configuration not stated)		-0.97% (inactive)
O=[N+]([O-])c1ccc(/C=N\O)o1		-3.02% (inactive)
CCN[C@@H]1C[C@H](N)[C@@H](OC2OC(CN)=CCC2N)[C@H](O)[C@H]1O[C@H]1OC[C@](C)(O)[C@H](NC)[C@H]1O (some centres not stated)		6.98% [at 0.558 µM] (inactive)
C[C@H]1O[C@@H](O[C@H]2CC[C@@]3(C)[C@H](CC[C@@H]4[C@@H]3C[C@@H](O)[C@]3(C)[C@@H](C5=CC(=O)OC5)CC[C@]43O)C2)C[C@H](O)[C@@H]1O[C@H]1C[C@H](O)[C@H](O[C@H]2C[C@H](O)[C@H](O[C@@H]3O[C@H](CO)[C@@H](O)[C@H](O)[C@H]3O)[C@@H](C)O2)[C@@H](C)O1	332 nM (active)	
C=C[C@@]1(C)CC(=O)[C@]2(O)[C@@]3(C)[C@@H](O)CCC(C)(C)[C@@H]3[C@H](O)[C@H](OC(C)=O)[C@@]2(C)O1		-11.5% (inactive)
CCN(CC)CCOc1ccc2c(c1)C(=O)c1cc(OCCN(CC)CC)ccc1-2	18700 nM (active)	

biological target: N-terminal Xaa-Pro-Lys N-methyltransferase 1 (Homo sapiens) (UniProt Q9BV86); assay: qHTS Assay for Inhibitors of N-terminal methyltransferase 1 (NTMT1): LOPAC validation of the NTMT1 SAHH-coupled ThioGlo3 Assay (AID 1347143); details: recombinant NTMT1, SAHH-coupled ThioGlo3 fluorescence; series mostly up to 114 µM; activity change, negative = inhibition: at the top concentration;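 also: SAH from peptide methylation measured as thiol fluorescence via SAHH coupling and ThioGlo3; % is scaled to controls: 0 for no effect and ±100 for the full control effect; nearly all actives have a fitted effect of over 70% in size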
Sequence (Q9BV86 whole entry, looked up): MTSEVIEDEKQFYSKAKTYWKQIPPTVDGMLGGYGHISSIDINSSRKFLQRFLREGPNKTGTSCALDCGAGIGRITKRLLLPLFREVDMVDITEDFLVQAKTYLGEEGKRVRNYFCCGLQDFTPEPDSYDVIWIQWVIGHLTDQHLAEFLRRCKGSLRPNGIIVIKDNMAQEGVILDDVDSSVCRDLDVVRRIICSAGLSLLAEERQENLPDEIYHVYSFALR
In short: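 In this qHTS pilot against the LOPAC set, 125nM NTMT1 met compounds tested at multiple concentrations, and fluorescence was normalized to background.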

Structure (SMILES)	activity change, negative = inhibition
CCOC(=O)[C@H](CCc1ccccc1)N[C@@H](C)C(=O)N1[C@H](C(=O)O)C[C@H]2CCCC[C@@H]21	-14.3% (inactive)
CN=C(N)NCCC[C@H](N)C(=O)O	-5.46% (inactive)
NC(N)=NCc1cccc(I)c1	-7.2% (inactive)
